A number with no mark means an inactive call. Calls of active or inactive are those of the source. The call rests on the fitted dose curve; in most records, active means well fitted curve in the direction sought with a large enough effect in the repeat runs; inconclusive means weak or mixed curves; inactive means flat fitted curve, though single readings scatter.
Test: qHTS assay to test for compound auto fluorescence at 460 nm (blue) in HEK293 cells (AID 720678)
Details: blue autofluorescence 405/460 nm; series mostly up to 91.3 µM; fluorescence, % of triamterene: at the top concentration
Summary of the method: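 Auto fluorescence in the blue band was quantified as triamterene equivalency. HEK293 cells were seeded at 2,000/well, dosed after a 4-5 hr attachment, and kept overnight at 37C before the 405/460 nm reading.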
On the % scale 0 is the no-effect control and ±100 the full control effect.

| SMILES | Potency | fluorescence, % of triamterene |
| --- | --- | --- |
| C=C(c1ccc(C(=O)O)cc1)c1cc2c(cc1C)C(C)(C)CCC2(C)C | inactive |  |
| CN1[C@@H]2CC[C@@H]1CC(OC(=O)C(CO)c1ccccc1)C2 (some centres undefined) |  | 0.0534% [at 46 µM] |
| CN(C)c1ccc(N=Nc2ccccc2C(=O)O)cc1 |  | -0.151% |
| O=C1c2c(O)ccc(O)c2C(=O)c2c(NCCNCCO)ccc(NCCNCCO)c21 |  | -0.405% [at 18.6 µM] |
| CCCCCCCC/C=C\CCCCCCCC(=O)N(C)CC(=O)O |  | 0.0013% |
| Clc1ccc(C(Cn2ccnc2)OCc2ccsc2Cl)c(Cl)c1 (centres undefined) |  | 0.0867% [at 46 µM] |
| CCCCOc1ccc(C(=O)CCN2CCCCC2)cc1 |  | 0.101% [at 18.6 µM] |
| COc1ccc2sc(C(=O)Nc3nnn[nH]3)c(OC(C)C)c2c1 |  | -0.0009% |
| Cc1c(-c2ccc(O)cc2)n(Cc2ccc(OCCN3CCCCCC3)cc2)c2ccc(O)cc12 |  | 0.185% [at 46 µM] |
| CN(C)c1ccc(N=NS(=O)(=O)O)cc1 |  | 1.32% |
| c1cc(OCC2CO2)cc(OCC2CO2)c1 (centres undefined) |  | 0.0627% |
| Cc1cc2c(C(C)C)c(O)c(O)c(C=O)c2c(O)c1-c1c(C)cc2c(C(C)C)c(O)c(O)c(C=O)c2c1O |  | 0.436% [at 46 µM] |
| C=C[C@](C)(O)CC[C@@H]1[C@@]2(C)CCCC(C)(C)[C@@H]2CC[C@@]1(C)O |  | 0.0738% |
| CC(=O)OC(OC(C)=O)c1ccc([N+](=O)[O-])o1 |  | 1.09% [at 95.7 µM] |
| COC(=O)C1=C(C)NC(C)=C(C(=O)OCCCN2CCC(c3ccccc3)(c3ccccc3)CC2)C1c1cccc([N+](=O)[O-])c1 (centres undefined) |  | -0.0892% [at 46 µM] |
| CC=O |  | -0.0616% [at 95.7 µM] |
| CCN(CC)CCOc1ccc(C(O)(Cc2ccc(Cl)cc2)c2ccc(C)cc2)cc1 (centres undefined) |  | 0.0889% [at 46 µM] |
| N#CSCSc1nc2ccccc2s1 |  | 0.0208% |
| S=C(SSSSSSC(=S)N1CCCCC1)N1CCCCC1 |  | 0.0298% [at 18.6 µM] |

| SMILES | Potency | fluorescence, % of triamterene |
| --- | --- | --- |
| Cc1cc(Nc2ccc(O)cc2)ccc1N |  | -0.085% |
| CCCCCCOc1cc(C)c(O)c(C)c1C |  | -0.0722% [at 95.7 µM] |
| NC(=O)c1nc(-c2cccc(-c3cc(F)ccc3OCC(F)(F)C(F)(F)F)c2)n[nH]1 |  | -0.162% |
| COC(=O)[C@]1(C)CCC[C@@]2(C)[C@H]1CC=C1C=C(C(C)C)CC[C@@H]12 |  | 0.14% |
| O=C1NC2CCCCN2C12CCN(CCCN1c3ccccc3CCc3ccc(Cl)cc31)CC2 (centres undefined) |  | -0.0014% [at 46 µM] |
| NCCCC(O)(P(=O)(O)O)P(=O)(O)O |  | -0.142% [at 46 µM] |
| Oc1ccc(-c2ccc(O)cc2)cc1 |  | 0.0391% |
| CNCC[C@H](Oc1cccc2ccccc12)c1cccs1 |  | 0.0791% [at 46 µM] |
| SCCCCCCCCS |  | -0.0302% |
| NC(=O)C(=O)N/N=C/c1ccc([N+](=O)[O-])o1 |  | 0.265% [at 46 µM] |
| C[C@]12CC[C@H]3C(=CCc4cc(O)ccc43)[C@@H]1CCC2=O |  | 0.216% |
| CN1[C@@H]2CC[C@H]1CC(OC(=O)C(CO)c1ccccc1)C2 (some centres undefined) | inactive |  |
| O=C1Nc2ccc(Cl)cc2[C@@](C#CC2CC2)(C(F)(F)F)O1 |  | 0.0709% [at 46 µM] |
| C[C@H]1O[C@@H](O[C@H]2[C@@H](O)C[C@H](O[C@H]3[C@@H](O)C[C@H](O[C@H]4CC[C@@]5(C)[C@H](CC[C@@H]6[C@@H]5C[C@@H](O)[C@]5(C)[C@@H](C7=CC(=O)OC7)CC[C@]65O)C4)O[C@@H]3C)O[C@@H]2C)C[C@H](O)[C@@H]1O | inactive |  |
| CC1=C(/C=C/C(C)=C/C=C/C(C)=C\C=O)C(C)(C)CCC1 |  | 1.06% |
| CC(C)(C)CC(C)(C)c1ccccc1O |  | 0.0043% |
| CN(C)CCCN1c2ccccc2CCc2ccccc21 | inactive |  |
| NC1(c2ccc(-c3nc4ccn5c(=O)[nH]nc5c4cc3-c3ccccc3)cc2)CCC1 |  | 2.45% [at 46 µM] |

Test: qHTS assay to test for compound auto fluorescence at 590 nm (red) in HEK293 cells (AID 720679)
Details: red autofluorescence 540/590 nm; series mostly up to 91.3 µM; fluorescence, % of fluorescent control: at the top concentration
Summary of the method: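 Autofluorescence equivalency to Rose Bengal sodium, 540/590nm, in HEK293 cells exposed overnight to 23 nL compound per well.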

| SMILES | Potency | fluorescence, % of fluorescent control |
| --- | --- | --- |
| C=C(c1ccc(C(=O)O)cc1)c1cc2c(cc1C)C(C)(C)CCC2(C)C | inactive |  |
| CN1[C@@H]2CC[C@@H]1CC(OC(=O)C(CO)c1ccccc1)C2 (some centres undefined) |  | -0.0589% [at 46 µM] |
| CN(C)c1ccc(N=Nc2ccccc2C(=O)O)cc1 |  | 0.0093% |
| O=C1c2c(O)ccc(O)c2C(=O)c2c(NCCNCCO)ccc(NCCNCCO)c21 |  | -1.36% [at 18.6 µM] |
| CCCCCCCC/C=C\CCCCCCCC(=O)N(C)CC(=O)O |  | -0.062% |
| Clc1ccc(C(Cn2ccnc2)OCc2ccsc2Cl)c(Cl)c1 (centres undefined) |  | 0.037% [at 46 µM] |
| CCCCOc1ccc(C(=O)CCN2CCCCC2)cc1 |  | -0.0275% [at 18.6 µM] |
| COc1ccc2sc(C(=O)Nc3nnn[nH]3)c(OC(C)C)c2c1 |  | 0.0304% |
| Cc1c(-c2ccc(O)cc2)n(Cc2ccc(OCCN3CCCCCC3)cc2)c2ccc(O)cc12 |  | 0.0546% [at 46 µM] |
| CN(C)c1ccc(N=NS(=O)(=O)O)cc1 |  | -0.876% |
| c1cc(OCC2CO2)cc(OCC2CO2)c1 (centres undefined) |  | 0.792% |
| Cc1cc2c(C(C)C)c(O)c(O)c(C=O)c2c(O)c1-c1c(C)cc2c(C(C)C)c(O)c(O)c(C=O)c2c1O |  | 0.425% [at 46 µM] |
| C=C[C@](C)(O)CC[C@@H]1[C@@]2(C)CCCC(C)(C)[C@@H]2CC[C@@]1(C)O |  | -0.0696% |
| CC(=O)OC(OC(C)=O)c1ccc([N+](=O)[O-])o1 |  | 0.394% [at 95.7 µM] |
| COC(=O)C1=C(C)NC(C)=C(C(=O)OCCCN2CCC(c3ccccc3)(c3ccccc3)CC2)C1c1cccc([N+](=O)[O-])c1 (centres undefined) |  | 0.119% [at 46 µM] |
| CC=O |  | -0.356% [at 95.7 µM] |
| CCN(CC)CCOc1ccc(C(O)(Cc2ccc(Cl)cc2)c2ccc(C)cc2)cc1 (centres undefined) |  | 0.147% [at 46 µM] |
| N#CSCSc1nc2ccccc2s1 |  | -0.0315% |
| S=C(SSSSSSC(=S)N1CCCCC1)N1CCCCC1 |  | 0.199% [at 18.6 µM] |

| SMILES | Potency | fluorescence, % of fluorescent control |
| --- | --- | --- |
| Cc1cc(Nc2ccc(O)cc2)ccc1N |  | 1.02% |
| CCCCCCOc1cc(C)c(O)c(C)c1C |  | -0.0487% [at 95.7 µM] |
| NC(=O)c1nc(-c2cccc(-c3cc(F)ccc3OCC(F)(F)C(F)(F)F)c2)n[nH]1 |  | -0.0097% |
| COC(=O)[C@]1(C)CCC[C@@]2(C)[C@H]1CC=C1C=C(C(C)C)CC[C@@H]12 |  | -0.366% |
| O=C1NC2CCCCN2C12CCN(CCCN1c3ccccc3CCc3ccc(Cl)cc31)CC2 (centres undefined) |  | 0.0023% [at 46 µM] |
| NCCCC(O)(P(=O)(O)O)P(=O)(O)O |  | -0.0167% [at 46 µM] |
| Oc1ccc(-c2ccc(O)cc2)cc1 |  | -0.461% |
| CNCC[C@H](Oc1cccc2ccccc12)c1cccs1 |  | -0.0634% [at 46 µM] |
| SCCCCCCCCS |  | 0.0044% |
| NC(=O)C(=O)N/N=C/c1ccc([N+](=O)[O-])o1 |  | 0.0247% [at 46 µM] |
| C[C@]12CC[C@H]3C(=CCc4cc(O)ccc43)[C@@H]1CCC2=O |  | 0.303% |
| CN1[C@@H]2CC[C@H]1CC(OC(=O)C(CO)c1ccccc1)C2 (some centres undefined) | inactive |  |
| O=C1Nc2ccc(Cl)cc2[C@@](C#CC2CC2)(C(F)(F)F)O1 |  | -0.129% [at 46 µM] |
| C[C@H]1O[C@@H](O[C@H]2[C@@H](O)C[C@H](O[C@H]3[C@@H](O)C[C@H](O[C@H]4CC[C@@]5(C)[C@H](CC[C@@H]6[C@@H]5C[C@@H](O)[C@]5(C)[C@@H](C7=CC(=O)OC7)CC[C@]65O)C4)O[C@@H]3C)O[C@@H]2C)C[C@H](O)[C@@H]1O | inactive |  |
| CC1=C(/C=C/C(C)=C/C=C/C(C)=C\C=O)C(C)(C)CCC1 |  | 0.587% |
| CC(C)(C)CC(C)(C)c1ccccc1O |  | -0.44% |
| CN(C)CCCN1c2ccccc2CCc2ccccc21 | inactive |  |
| NC1(c2ccc(-c3nc4ccn5c(=O)[nH]nc5c4cc3-c3ccccc3)cc2)CCC1 |  | 0.05% [at 46 µM] |

Reference: PubChem BioAssay (Tox21)
